# Measured values as given in ChEMBL document CHEMBL1961873, “Compounds: GSK PKIS; Assays: Nanosyn kinase panel” (2012).
# Tests used:
# [1] = target: Sphingosine kinase 1 (Homo sapiens) (UniProt Q9NYA1); details: at 1 µM;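 further: mean SPHK1 inhibition value reported from the GSK PKIS kinase panel screen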
# [2] = target: T1, Sphingosine kinase 2 (Homo sapiens) (UniProt Q9NRA0); details: at 0.1 µM
# T1 sequence (whole entry): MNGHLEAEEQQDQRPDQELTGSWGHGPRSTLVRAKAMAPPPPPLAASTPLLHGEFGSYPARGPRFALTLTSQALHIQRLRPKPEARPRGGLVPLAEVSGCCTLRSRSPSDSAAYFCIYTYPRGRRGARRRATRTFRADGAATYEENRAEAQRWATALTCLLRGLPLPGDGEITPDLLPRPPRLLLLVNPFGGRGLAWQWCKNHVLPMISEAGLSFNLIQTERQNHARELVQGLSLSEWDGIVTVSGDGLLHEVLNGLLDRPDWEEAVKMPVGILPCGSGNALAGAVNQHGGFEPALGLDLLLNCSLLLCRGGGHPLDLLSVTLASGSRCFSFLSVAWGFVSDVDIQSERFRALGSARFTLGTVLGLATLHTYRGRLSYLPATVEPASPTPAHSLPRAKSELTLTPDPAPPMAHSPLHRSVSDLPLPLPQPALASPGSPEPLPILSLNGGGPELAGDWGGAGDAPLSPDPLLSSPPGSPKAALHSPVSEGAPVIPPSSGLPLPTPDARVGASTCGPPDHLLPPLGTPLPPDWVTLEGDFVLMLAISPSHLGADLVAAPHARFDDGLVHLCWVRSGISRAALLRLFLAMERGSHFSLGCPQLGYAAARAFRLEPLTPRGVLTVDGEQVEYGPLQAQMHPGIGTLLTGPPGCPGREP
# [3] = target: T1, Sphingosine kinase 2 (Homo sapiens); details: at 1 µM
# [4] = target: Casein kinase II subunit alpha (Homo sapiens) (UniProt P68400); details: at 0.1 µM
# [5] = target: Casein kinase II subunit alpha (Homo sapiens) (UniProt P68400); details: at 1 µM
# [6] = target: T2, Inhibitor of nuclear factor kappa-B kinase subunit alpha (Homo sapiens) (UniProt O15111); details: at 0.1 µM
# T2 sequence (whole entry): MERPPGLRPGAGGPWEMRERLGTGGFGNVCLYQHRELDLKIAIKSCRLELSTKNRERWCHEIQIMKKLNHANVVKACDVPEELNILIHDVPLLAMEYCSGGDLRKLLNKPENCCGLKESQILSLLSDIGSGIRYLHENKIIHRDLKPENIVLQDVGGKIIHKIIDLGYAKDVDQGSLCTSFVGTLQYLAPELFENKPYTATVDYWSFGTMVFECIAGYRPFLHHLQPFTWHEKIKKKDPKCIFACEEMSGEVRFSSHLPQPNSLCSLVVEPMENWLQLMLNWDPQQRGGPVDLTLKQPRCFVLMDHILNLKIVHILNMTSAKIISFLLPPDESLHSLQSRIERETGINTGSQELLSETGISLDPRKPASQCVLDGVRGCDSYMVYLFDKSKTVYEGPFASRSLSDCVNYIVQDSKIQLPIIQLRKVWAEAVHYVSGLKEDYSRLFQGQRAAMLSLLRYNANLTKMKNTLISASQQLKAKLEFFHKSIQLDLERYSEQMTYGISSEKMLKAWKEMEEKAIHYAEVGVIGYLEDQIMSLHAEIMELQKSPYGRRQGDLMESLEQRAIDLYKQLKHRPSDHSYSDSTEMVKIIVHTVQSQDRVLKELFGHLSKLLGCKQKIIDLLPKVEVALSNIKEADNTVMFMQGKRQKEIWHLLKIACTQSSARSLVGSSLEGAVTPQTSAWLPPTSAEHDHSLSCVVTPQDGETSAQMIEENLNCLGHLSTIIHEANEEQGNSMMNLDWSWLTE
# [7] = target: T2, Inhibitor of nuclear factor kappa-B kinase subunit alpha (Homo sapiens); details: at 1 µM
# [8] = target: T3, Inhibitor of nuclear factor kappa-B kinase subunit beta (Homo sapiens) (UniProt O14920); details: at 0.1 µM
# T3 sequence (whole entry): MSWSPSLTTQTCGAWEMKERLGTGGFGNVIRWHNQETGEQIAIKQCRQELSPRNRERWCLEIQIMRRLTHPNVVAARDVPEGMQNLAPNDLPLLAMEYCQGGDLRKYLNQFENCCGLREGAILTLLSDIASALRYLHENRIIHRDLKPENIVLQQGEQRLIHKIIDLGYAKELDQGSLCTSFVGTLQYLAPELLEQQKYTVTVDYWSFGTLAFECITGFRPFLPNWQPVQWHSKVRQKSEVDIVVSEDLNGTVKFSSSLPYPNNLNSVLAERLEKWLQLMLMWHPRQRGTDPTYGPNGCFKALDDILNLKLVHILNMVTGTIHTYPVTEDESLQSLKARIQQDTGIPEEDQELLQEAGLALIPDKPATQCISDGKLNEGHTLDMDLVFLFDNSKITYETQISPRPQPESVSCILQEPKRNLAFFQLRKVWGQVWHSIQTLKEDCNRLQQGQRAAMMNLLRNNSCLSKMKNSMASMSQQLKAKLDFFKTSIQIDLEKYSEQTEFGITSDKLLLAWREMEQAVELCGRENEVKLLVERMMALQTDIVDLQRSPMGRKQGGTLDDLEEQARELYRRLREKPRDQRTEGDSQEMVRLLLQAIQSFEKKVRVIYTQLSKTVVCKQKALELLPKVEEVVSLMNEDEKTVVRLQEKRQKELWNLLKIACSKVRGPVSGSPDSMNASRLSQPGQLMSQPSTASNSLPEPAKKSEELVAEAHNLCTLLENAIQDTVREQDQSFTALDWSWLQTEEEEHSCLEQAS
# [9] = target: T3, Inhibitor of nuclear factor kappa-B kinase subunit beta (Homo sapiens); details: at 1 µM
# [10] = target: T4, Inhibitor of nuclear factor kappa-B kinase subunit epsilon (Homo sapiens) (UniProt Q14164); details: at 0.1 µM
# T4 sequence (whole entry): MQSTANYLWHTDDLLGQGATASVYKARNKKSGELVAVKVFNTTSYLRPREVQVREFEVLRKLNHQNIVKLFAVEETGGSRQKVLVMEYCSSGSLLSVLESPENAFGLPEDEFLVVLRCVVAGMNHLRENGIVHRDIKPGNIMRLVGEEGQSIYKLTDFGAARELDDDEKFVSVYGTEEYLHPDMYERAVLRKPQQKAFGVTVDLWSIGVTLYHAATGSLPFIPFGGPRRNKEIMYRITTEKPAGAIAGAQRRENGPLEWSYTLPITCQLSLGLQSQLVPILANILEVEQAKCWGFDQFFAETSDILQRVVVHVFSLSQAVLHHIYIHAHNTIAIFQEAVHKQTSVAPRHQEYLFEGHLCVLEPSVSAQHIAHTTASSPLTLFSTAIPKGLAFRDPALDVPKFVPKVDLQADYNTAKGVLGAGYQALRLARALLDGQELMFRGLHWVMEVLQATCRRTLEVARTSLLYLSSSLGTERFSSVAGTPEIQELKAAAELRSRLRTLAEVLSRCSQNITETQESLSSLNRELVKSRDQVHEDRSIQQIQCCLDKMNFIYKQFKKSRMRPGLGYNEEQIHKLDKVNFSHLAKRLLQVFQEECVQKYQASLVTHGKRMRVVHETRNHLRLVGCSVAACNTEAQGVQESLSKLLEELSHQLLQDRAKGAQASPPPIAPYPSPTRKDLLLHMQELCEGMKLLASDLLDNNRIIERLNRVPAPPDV
# [11] = target: T4, Inhibitor of nuclear factor kappa-B kinase subunit epsilon (Homo sapiens); details: at 1 µM
# [12] = target: T5, Serine/threonine-protein kinase Nek1 (Homo sapiens) (UniProt Q96PY6); details: at 0.1 µM
# T5 sequence (whole entry): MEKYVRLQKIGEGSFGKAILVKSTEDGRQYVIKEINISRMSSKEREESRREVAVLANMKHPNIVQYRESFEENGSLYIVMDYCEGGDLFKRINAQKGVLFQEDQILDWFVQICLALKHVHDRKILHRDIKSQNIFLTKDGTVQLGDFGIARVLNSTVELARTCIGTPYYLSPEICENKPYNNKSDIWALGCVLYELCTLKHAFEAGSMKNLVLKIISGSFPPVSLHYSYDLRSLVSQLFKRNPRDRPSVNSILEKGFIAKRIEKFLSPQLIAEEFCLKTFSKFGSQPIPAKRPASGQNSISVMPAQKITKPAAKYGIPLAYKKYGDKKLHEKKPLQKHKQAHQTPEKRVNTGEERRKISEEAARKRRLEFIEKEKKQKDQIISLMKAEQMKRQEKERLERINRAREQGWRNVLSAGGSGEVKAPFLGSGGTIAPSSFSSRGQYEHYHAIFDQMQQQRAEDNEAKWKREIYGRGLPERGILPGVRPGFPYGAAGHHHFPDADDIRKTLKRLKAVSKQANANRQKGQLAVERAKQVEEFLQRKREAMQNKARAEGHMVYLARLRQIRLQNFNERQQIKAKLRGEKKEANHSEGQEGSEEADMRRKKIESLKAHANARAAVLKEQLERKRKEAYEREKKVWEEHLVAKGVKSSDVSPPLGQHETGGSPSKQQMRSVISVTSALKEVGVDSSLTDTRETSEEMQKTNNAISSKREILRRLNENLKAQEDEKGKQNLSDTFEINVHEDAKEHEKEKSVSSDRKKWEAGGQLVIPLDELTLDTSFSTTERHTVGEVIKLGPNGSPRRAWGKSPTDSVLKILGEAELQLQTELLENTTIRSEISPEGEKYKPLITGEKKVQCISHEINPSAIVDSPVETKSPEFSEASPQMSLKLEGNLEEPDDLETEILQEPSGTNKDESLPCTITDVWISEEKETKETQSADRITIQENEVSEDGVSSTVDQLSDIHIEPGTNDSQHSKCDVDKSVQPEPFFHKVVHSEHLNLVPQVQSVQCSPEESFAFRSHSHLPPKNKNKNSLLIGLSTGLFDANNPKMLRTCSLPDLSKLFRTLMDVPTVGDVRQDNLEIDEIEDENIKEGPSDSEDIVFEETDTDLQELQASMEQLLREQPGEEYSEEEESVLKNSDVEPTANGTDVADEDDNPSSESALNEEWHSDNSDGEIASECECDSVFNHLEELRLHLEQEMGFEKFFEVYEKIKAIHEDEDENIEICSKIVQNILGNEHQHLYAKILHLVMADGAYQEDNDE
# [13] = target: T5, Serine/threonine-protein kinase Nek1 (Homo sapiens); details: at 1 µM
# [14] = target: T6, Serine/threonine-protein kinase Nek2 (Homo sapiens) (UniProt P51955); details: at 0.1 µM
# T6 sequence (whole entry): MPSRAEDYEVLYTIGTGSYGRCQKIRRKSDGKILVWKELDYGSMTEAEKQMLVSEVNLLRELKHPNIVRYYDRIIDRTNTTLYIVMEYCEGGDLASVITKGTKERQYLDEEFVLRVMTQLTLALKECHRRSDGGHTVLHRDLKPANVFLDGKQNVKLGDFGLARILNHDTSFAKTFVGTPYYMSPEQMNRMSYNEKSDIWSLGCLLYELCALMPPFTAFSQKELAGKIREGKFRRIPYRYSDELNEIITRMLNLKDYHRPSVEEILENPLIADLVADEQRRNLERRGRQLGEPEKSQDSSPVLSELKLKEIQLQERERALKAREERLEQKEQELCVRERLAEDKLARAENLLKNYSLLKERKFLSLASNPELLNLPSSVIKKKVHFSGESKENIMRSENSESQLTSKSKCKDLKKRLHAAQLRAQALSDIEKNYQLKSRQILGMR
# [15] = target: T6, Serine/threonine-protein kinase Nek2 (Homo sapiens); details: at 1 µM
# [16] = target: Serine/threonine-protein kinase Nek6 (Homo sapiens) (UniProt Q9HC98); details: at 0.1 µM
# [17] = target: Serine/threonine-protein kinase Nek6 (Homo sapiens) (UniProt Q9HC98); details: at 1 µM
# [18] = target: Serine/threonine-protein kinase Nek7 (Homo sapiens) (UniProt Q8TDX7); details: at 0.1 µM
# [19] = target: Serine/threonine-protein kinase Nek7 (Homo sapiens) (UniProt Q8TDX7); details: at 1 µM
# [20] = target: T7, Serine/threonine-protein kinase Nek9 (Homo sapiens) (UniProt Q8TD19); details: at 0.1 µM;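 further: reported value is the mean percent inhibition of NEK9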
# T7 sequence (whole entry): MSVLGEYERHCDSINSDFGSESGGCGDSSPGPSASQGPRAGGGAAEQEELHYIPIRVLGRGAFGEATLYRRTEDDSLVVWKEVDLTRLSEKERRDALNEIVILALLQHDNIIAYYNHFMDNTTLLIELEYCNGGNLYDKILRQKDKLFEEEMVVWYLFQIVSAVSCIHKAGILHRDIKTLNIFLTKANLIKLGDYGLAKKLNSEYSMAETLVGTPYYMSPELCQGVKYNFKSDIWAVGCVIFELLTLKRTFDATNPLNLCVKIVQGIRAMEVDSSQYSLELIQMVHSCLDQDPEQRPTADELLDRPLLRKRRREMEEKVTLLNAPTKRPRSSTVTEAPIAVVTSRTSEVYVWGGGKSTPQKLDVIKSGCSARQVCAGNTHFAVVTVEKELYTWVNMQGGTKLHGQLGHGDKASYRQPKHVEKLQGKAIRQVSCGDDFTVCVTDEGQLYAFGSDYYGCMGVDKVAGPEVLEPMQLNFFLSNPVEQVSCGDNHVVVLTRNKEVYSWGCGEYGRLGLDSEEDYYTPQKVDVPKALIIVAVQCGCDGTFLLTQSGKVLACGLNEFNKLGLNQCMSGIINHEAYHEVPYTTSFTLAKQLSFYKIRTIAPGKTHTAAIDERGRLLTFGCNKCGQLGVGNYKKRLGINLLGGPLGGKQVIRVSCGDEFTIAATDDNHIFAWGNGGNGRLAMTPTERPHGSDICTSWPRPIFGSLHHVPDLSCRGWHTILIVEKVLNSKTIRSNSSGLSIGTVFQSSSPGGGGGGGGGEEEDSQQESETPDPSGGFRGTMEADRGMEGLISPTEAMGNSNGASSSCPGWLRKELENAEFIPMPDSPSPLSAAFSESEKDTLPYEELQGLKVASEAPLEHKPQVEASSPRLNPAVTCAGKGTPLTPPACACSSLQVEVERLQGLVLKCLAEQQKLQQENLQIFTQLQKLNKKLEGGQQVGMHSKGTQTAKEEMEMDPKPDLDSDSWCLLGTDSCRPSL
# Sequence of Casein kinase II subunit alpha (Homo sapiens) (P68400 whole entry, looked up): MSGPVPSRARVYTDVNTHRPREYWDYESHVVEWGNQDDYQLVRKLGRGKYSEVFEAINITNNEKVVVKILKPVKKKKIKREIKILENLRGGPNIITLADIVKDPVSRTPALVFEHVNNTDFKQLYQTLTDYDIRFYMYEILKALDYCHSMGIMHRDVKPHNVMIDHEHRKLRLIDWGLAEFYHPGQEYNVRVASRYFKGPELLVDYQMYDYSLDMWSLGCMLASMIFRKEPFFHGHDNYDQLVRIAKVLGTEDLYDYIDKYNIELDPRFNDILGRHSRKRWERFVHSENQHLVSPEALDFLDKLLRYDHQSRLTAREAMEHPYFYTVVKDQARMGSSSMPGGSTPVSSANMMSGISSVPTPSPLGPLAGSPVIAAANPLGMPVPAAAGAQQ
# Sequence of Serine/threonine-protein kinase Nek6 (Homo sapiens) (Q9HC98 whole entry): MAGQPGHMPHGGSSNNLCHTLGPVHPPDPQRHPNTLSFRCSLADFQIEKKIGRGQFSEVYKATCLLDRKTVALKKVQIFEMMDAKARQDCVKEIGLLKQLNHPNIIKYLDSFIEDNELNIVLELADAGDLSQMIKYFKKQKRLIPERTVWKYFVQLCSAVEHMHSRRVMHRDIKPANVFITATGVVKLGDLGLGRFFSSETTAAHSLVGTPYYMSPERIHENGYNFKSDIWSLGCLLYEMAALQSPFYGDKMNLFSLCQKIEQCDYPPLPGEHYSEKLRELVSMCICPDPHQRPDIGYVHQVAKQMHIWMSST
# Sequence of Serine/threonine-protein kinase Nek7 (Homo sapiens) (Q8TDX7 whole entry, looked up): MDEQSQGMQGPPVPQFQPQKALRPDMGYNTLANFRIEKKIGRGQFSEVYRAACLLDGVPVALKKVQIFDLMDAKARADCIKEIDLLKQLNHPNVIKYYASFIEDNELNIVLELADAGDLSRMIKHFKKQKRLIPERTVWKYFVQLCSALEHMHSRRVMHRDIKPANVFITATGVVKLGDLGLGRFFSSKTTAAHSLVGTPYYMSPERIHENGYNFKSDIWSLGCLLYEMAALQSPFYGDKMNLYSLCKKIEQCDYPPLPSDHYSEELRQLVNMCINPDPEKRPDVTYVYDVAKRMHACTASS
# Sequence of Sphingosine kinase 1 (Homo sapiens) (Q9NYA1 whole entry): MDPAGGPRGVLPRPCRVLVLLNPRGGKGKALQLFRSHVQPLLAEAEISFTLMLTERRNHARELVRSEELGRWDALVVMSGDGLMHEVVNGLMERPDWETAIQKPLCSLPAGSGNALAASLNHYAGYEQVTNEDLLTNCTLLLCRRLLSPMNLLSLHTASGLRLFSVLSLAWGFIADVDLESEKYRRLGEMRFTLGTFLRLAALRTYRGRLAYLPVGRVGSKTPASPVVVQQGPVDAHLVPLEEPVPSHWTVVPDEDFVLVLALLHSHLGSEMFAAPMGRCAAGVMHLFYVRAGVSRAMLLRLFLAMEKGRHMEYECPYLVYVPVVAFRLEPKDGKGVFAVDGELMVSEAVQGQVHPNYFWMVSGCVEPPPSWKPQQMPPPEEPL
smiles,measurement,setting,value
COc1cc2ncn(-c3cc(OCc4ccccc4S(C)(=O)=O)c(C#N)s3)c2cc1OC,inhibition,[1],-0.15%
same,inhibition,[2],0.46%
same,inhibition,[3],-2.2%
same,inhibition,[4],2.39%
same,inhibition,[5],5%
same,inhibition,[6],6.91%
same,inhibition,[7],5.75%
same,inhibition,[8],3.44%
same,inhibition,[9],1.17%
same,inhibition,[10],42.5%
same,inhibition,[11],115%
same,inhibition,[12],2.58%
same,inhibition,[13],3%
same,inhibition,[14],6.68%
same,inhibition,[15],14.4%
same,inhibition,[16],3.33%
same,inhibition,[17],-0.15%
same,inhibition,[18],4.85%
same,inhibition,[19],3.13%
same,inhibition,[20],3.17%
